The record followed here is a collection of fitness landscapes (doi:10.1016/j.celrep.2020.107928).

Whole data set: some 81,000 sequences, median “one-hybrid fitness for binding parS DNA” near -0.17, cut for the highest 2% near 0.51. The entries come from a sample that favours the highest values as a whole.

The chains are these.
B1: Caulobacter ParB omega fusion; a variant is named by its letters at X, in order, B8GW30 (parent)
chain: MESVVVGEPGMSEGRRGLGRGLSALLGEVDAAPAQAPGEQLGGSREAPIEILQRNPDQPRRTFREEDLEDLSNSIREKGVLQPILVRPSPDTAGEYQIVAGERAWRAAQRAGLKTVPIMVRELDDLAVLEIGIIENVQRADLNVLEEALSYKVLMEKFERTQENIAQTIGKSXSHVANXMRLLXLPDEVQSYLVSGELTAXHARAIAAAADPVALAKQIIEGGLSVRETEALARKAPNLSAGKSKGGRPPRVKDTDTQALESDLSSVLGLDVSIDHRGSTGTLTITYATLEQLDDLCNRLTRGI

Variants of B1 are the subject of the assay. Kind of assay: one-hybrid fitness for binding parS DNA (scaled: cognate 1, non-cognate 0); higher = stronger binding. The note with it: with parS DNA site. The essentials:
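Pre- and post-selection plasmids were Illumina-sequenced, three replicate libraries were pooled, and any variant with under 10 reads was removed. The libraries were Caulobacter ParB with four specificity codons randomised, selected in E. coli USO through a HIS3 reporter whose site is 19 bp from the promoter. Cells grew 48 hours at 37°C on M9 without histidine, with 0.1 mM IPTG and 5 mM 3-AT. Fitness is the log change in variant-to-wild-type read ratio, rescaled against cognate and non-cognate.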
As to HCNG, the “one-hybrid fitness for binding parS DNA” value is no more than 0.2.
As to RVAP, the “one-hybrid fitness for binding parS DNA” value was no more than 0.2.
Next, RVAD: no more than 0.2.
Under RVFC stands 0.972; under RVFF, 0.303.
Next, RVAC: 0.982.
On to RVFR, for which the “one-hybrid fitness for binding parS DNA” value was no more than 0.2.
Next, YKSS: no more than 0.2; DLKY: no more than 0.2.
For KPVK, the “one-hybrid fitness for binding parS DNA” value was no more than 0.2.
Under RCKF stands 0.541; under RTYF, 0.259; under RTDF, no more than 0.2.
Under RPKF stands no more than 0.2; under RTKF, 0.734; under RTRF, 0.627.
Next, RSKF: 0.35.
Regarding RTVF, the “one-hybrid fitness for binding parS DNA” value is no more than 0.2.
Next, RWHR: no more than 0.2; RPGM: no more than 0.2; VKLS: no more than 0.2.
Under EMNC stands no more than 0.2; under QAGG, no more than 0.2; under VSVK, no more than 0.2.
Turning to LNGG, the “one-hybrid fitness for binding parS DNA” value is no more than 0.2.
Under RVPS stands 0.812; under RVIS, 0.981.
Next, RVID: no more than 0.2; RVPP: no more than 0.2.
Under RVPD stands no more than 0.2; under RVIP, no more than 0.2.
As to PTIM, the “one-hybrid fitness for binding parS DNA” value was no more than 0.2.
As for CNLM, the “one-hybrid fitness for binding parS DNA” value is no more than 0.2.
On to LLRY, for which the “one-hybrid fitness for binding parS DNA” value was no more than 0.2.
For EDTE, the “one-hybrid fitness for binding parS DNA” value is no more than 0.2.
Under RENG stands 0.302; under RSYG, 0.991.
Turning to RSYR, the “one-hybrid fitness for binding parS DNA” value is no more than 0.2.
As to RCNG, the “one-hybrid fitness for binding parS DNA” value is 0.966.
Under REDG stands no more than 0.2; under RSNG, 1.
Next, RSYF: 0.233.
In the case of RPNG, the “one-hybrid fitness for binding parS DNA” value is no more than 0.2.
Consider RSNK, for which the “one-hybrid fitness for binding parS DNA” value is no more than 0.2.
Next, RSDG: 0.84; RSDF: no more than 0.2.
Under RDNG stands no more than 0.2.
Under YWPS stands no more than 0.2; under CLAE, no more than 0.2.
As to SEHQ, the “one-hybrid fitness for binding parS DNA” value came out at 0.354.
Under DVPP stands no more than 0.2.
Next, PLMI: no more than 0.2.
Under HVLG stands no more than 0.2; under AYDG, no more than 0.2; under RPDG, no more than 0.2.
As to RDDG, the “one-hybrid fitness for binding parS DNA” value is no more than 0.2.
On to RCDG, for which the “one-hybrid fitness for binding parS DNA” value is 0.959.
Under EYDG stands no more than 0.2; under SQTL, no more than 0.2.
On to RAPC, for which the “one-hybrid fitness for binding parS DNA” value worked out at 0.485.
As to RAIC, the “one-hybrid fitness for binding parS DNA” value stood at 0.782.
Under RKPC stands 0.488; under RPIC, no more than 0.2; under RSIN, 0.269.
Next, RKIF: no more than 0.2.
Next, RSIC: 0.718; RSIH: no more than 0.2; RAIM: 0.209.
Consider RCIC, for which the “one-hybrid fitness for binding parS DNA” value is 0.906.
Next, RKIC: 0.811; RDIC: no more than 0.2; ARLT: no more than 0.2.
With THAD, the “one-hybrid fitness for binding parS DNA” value was no more than 0.2.
Under PYVA stands no more than 0.2; under HQCG, no more than 0.2; under HLKN, no more than 0.2.
Under RHPC stands 0.367.
Under RHIC stands 0.651; under RHIN, no more than 0.2; under RNVC, 0.599.
As for RNKD, the “one-hybrid fitness for binding parS DNA” value is no more than 0.2.
Under RNKP stands no more than 0.2.
Next, RNVF: no more than 0.2.
Take RNKC: the “one-hybrid fitness for binding parS DNA” value turned out to be 0.917.
Under RNVR stands no more than 0.2; under IKLC, no more than 0.2.
LQAE: the “one-hybrid fitness for binding parS DNA” value is no more than 0.2.
Next, IYHY: no more than 0.2; VEVT: no more than 0.2; NPKT: no more than 0.2.
For the variant ITLC, the “one-hybrid fitness for binding parS DNA” value was no more than 0.2.
Consider ARFV, for which the “one-hybrid fitness for binding parS DNA” value was no more than 0.2.
Next, RIVG: 0.946; RIKN: 0.451; RIKK: no more than 0.2.
Under RIKG stands 0.959; under RIVF, 0.378.
Under RIVR stands no more than 0.2.
